# PubChem BioAssay (Tox21)
# Where “and” joins values, the source holds several entries; their conditions need not be identical. Equal entries are not always repeated. Results filed as inconclusive are left out. Entries that show only a call come without a potency. Some structures have more than one record in an assay (separate samples or runs), and their calls can disagree. Calls of active or inactive are those of the source. Calls come from the whole dose curve; as a rule, active = well fitted curve in the direction sought with a large enough effect in the repeat runs; inconclusive = weak or mixed curves; inactive = no such curve, though single readings can be large; an effect the other way counts as inactive or inconclusive.
# Experiments:
# [1] = A CellTox Green Cytotoxicity Assay to monitor cytotoxicity in HEK293 cells - 40 hour (AID 1224871); settings: CellTox Green fluorescence; series mostly up to 76.8 µM; note: nearly all actives have a fitted effect of over 45% in size; note: potency is the fitted concentration of half-maximal effect
# In short: (§1)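 Dead-cell fluorescence measured kinetically: asymmetric cyanine dye, HEK293, 600 cells/well, 5 h settle, 23 nL cpd/DMSO, 37 C, reads 0–40 h every 8 h.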
# [2] = qHTS RealTime-Glo MT Cell Viability Assay in HEK293 cells - 16 hour (AID 1224872); settings: RealTime-Glo luminescence; series mostly up to 76.8 µM; note: nearly all actives have a fitted effect of over 50% in size; note: potency is the fitted concentration of half-maximal effect
# In short: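 Assay medium contained NanoLuc luciferase plus cell-permeant prosubstrate, added with HEK293 cells at 600 cells/well. After 5 h at 37 C/5% CO2 compounds were added; plates stayed at 37 C for 40 h with serial luminescence reads.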
# [3] = qHTS RealTime-Glo MT Cell Viability Assay in HepG2 cells - 8 hour (AID 1224873); settings: RealTime-Glo luminescence; series mostly up to 76.8 µM; note: nearly all actives have a fitted effect of over 55% in size
# In short: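 Real-time viability: cells seeded at 600 per well together with NanoLuc and cell-permeant prosubstrate, compounds added after 5 h incubation. Luminescence tracked at 0, 8, 16, 24, 32 and 40 h of exposure.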
# [4] = A CellTox Green Cytotoxicity Assay to monitor cytotoxicity in HEK293 cells - 24 hour (AID 1224875); settings: CellTox Green fluorescence; series mostly up to 76.8 µM; note: nearly all actives have a fitted effect of over 45% in size
# In short: as §1
# [5] = A CellTox Green Cytotoxicity Assay to monitor cytotoxicity in HepG2 cells - 16 hour (AID 1224876); settings: CellTox Green fluorescence; series mostly up to 76.8 µM; note: nearly all actives have a fitted effect of over 45% in size; note: potency is the fitted concentration of half-maximal effect
# In short: (§2)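 First, HepG2 cells (600/well) mixed with reagent were plated; second, after 5 h at 37 C they received compounds via pintool; third, fluorescence was measured at 0 h through 40 h at 8 h intervals.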
# [6] = qHTS RealTime-Glo MT Cell Viability Assay in HepG2 cells - 32 hour (AID 1224877); settings: RealTime-Glo luminescence; series mostly up to 76.8 µM; note: nearly all actives have a fitted effect of over 55% in size
# In short: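 qHTS, HepG2, 600 cells/well, RealTime-Glo (NanoLuc + prosubstrate) added with cells; 5 h preincubation; DMSO compound addition; 37 C; luminescence at 0/8/16/24/32/40 h.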
# [7] = A CellTox Green Cytotoxicity Assay to monitor cytotoxicity in HepG2 cells - 24 hour (AID 1224878); settings: CellTox Green fluorescence; series mostly up to 76.8 µM; note: nearly all actives have a fitted effect of over 45% in size; note: potency is the fitted concentration of half-maximal effect
# In short: as §2
# [8] = A CellTox Green Cytotoxicity Assay to monitor cytotoxicity in HepG2 cells - 40 hour (AID 1224879); settings: CellTox Green fluorescence; series mostly up to 76.8 µM; note: nearly all actives have a fitted effect of over 40% in size; note: potency is the fitted concentration of half-maximal effect
# In short: as §2
# [9] = qHTS RealTime-Glo MT Cell Viability Assay in HEK293 cells - 0 hour (AID 1224880); settings: RealTime-Glo luminescence; series mostly up to 76.8 µM
# In short: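 600 HEK293 cells per well, dispensed already mixed with RealTime-Glo MT reagents. Compound dosing came 5 h later. The same wells were read for luminescence at 0, 8, 16, 24, 32 and 40 h of exposure at 37 C.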
Structure (SMILES),Potency [1],Potency [2],Potency [3],Potency [4],Potency [5],Potency [6],Potency [7],Potency [8],Potency [9]
CN=C(NC#N)NCCSCc1nc[nH]c1C,inactive,inactive,inactive,inactive,inactive,inactive,inactive,inactive,inactive
COc1ccccc1[N+](=O)[O-],inactive,inactive,inactive,,inactive,inactive,inactive,inactive,inactive
COC(=O)OC,inactive,inactive,inactive,,inactive,inactive,inactive,inactive,inactive
O=C(O)C1=NN(c2ccc(S(=O)(=O)O)cc2)C(=O)C1,inactive,inactive,inactive,inactive,inactive,inactive,inactive,inactive,inactive
Cc1ccccc1C=O,inactive,inactive,inactive,inactive,inactive,inactive,inactive,inactive,inactive
Cc1ncc(CO)c(CO)c1O,inactive,inactive,inactive,inactive,inactive,inactive,inactive,inactive,inactive
Cc1cc(CC(=O)O)n(C)c1C(=O)c1ccc(Cl)cc1,inactive,inactive,inactive,inactive,inactive,inactive,inactive,inactive,inactive
CC(=O)OCc1ccc2c(c1)OCO2,inactive,inactive,inactive,inactive,inactive,inactive,inactive,inactive,inactive
O=[N+]([O-])c1ccccc1C(F)(F)F,inactive,inactive,inactive,inactive,inactive,inactive,inactive,inactive,inactive
COc1ccc2cc3[n+](cc2c1OC)CCc1cc2c(cc1-3)OCO2,22 µM (active) and 19 µM (active),4.4 µM (active),inactive,inactive,inactive,inactive,inactive,inactive,inactive
COC(=O)/C=C\C(=O)OC,inactive,inactive,inactive,,inactive,inactive,inactive,inactive,inactive
CCCCCCCCC(=O)O,inactive,inactive,inactive,,inactive,inactive,inactive,inactive,inactive
OCc1ccc(Cl)cc1Cl,inactive,inactive,inactive,,inactive,inactive,inactive,inactive,inactive
CC[N+](CC)(CC(=O)Nc1c(C)cccc1C)Cc1ccccc1,inactive,inactive,inactive,,inactive,inactive,inactive,inactive,inactive
NC(N)=S,inactive,inactive,inactive,,inactive,inactive,inactive,inactive,inactive
CC(O)CNCC(C)O (stereo not given),inactive,inactive,inactive,inactive,inactive,inactive,inactive,inactive,inactive
CCCCCCCC(=O)O,inactive,inactive,inactive,inactive,inactive,inactive,inactive,inactive,inactive
COc1c(Cl)ccc(Cl)c1C(=O)O,inactive,inactive,inactive,inactive,inactive,inactive,inactive,inactive,inactive
Cc1nnc(NS(=O)(=O)c2ccc(N)cc2)s1,inactive,inactive,inactive,inactive,inactive,inactive,inactive,inactive,inactive
C[Si](C)(C)N[Si](C)(C)C,inactive,inactive,inactive,inactive,inactive,inactive,inactive,inactive,inactive
O=C1C(N(CO)C(=O)NCO)N(CO)C(=O)N1CO (stereo not given),inactive,inactive,inactive,inactive,inactive,inactive,inactive,inactive,inactive
COc1ccc([C@@H]2CC(=O)c3c(O)cc(O[C@@H]4O[C@H](CO[C@@H]5O[C@@H](C)[C@H](O)[C@@H](O)[C@H]5O)[C@@H](O)[C@H](O)[C@H]4O)cc3O2)cc1OC,inactive,inactive,inactive,inactive,inactive,inactive,inactive,inactive,inactive
CC(COCC(C)OC(=O)c1ccccc1)OC(=O)c1ccccc1 (stereo not given),inactive,,inactive,,inactive,inactive,inactive,inactive,inactive
CC(C)c1ccc(C(C)C)cc1,inactive,inactive,inactive,,inactive,inactive,inactive,inactive,inactive
CC(C=O)Cc1ccc(C(C)(C)C)cc1 (stereo not given),inactive,inactive,inactive,inactive,inactive,inactive,inactive,inactive,inactive
CO[Si](CCCNCCN)(OC)OC,inactive,inactive,inactive,,inactive and 49 µM (active),inactive,inactive and 49 µM (active),inactive and 49 µM (active),inactive
CC(C)(CO)CO,inactive,inactive,inactive,inactive,inactive,inactive,inactive,inactive,inactive
O=c1n(CCCN2CCN(c3cccc(Cl)c3)CC2)nc2ccccn12,inactive,12.3 µM (active) and 9.52 µM (active),inactive,inactive,inactive,inactive,inactive,inactive,inactive
CC(=O)CC(=O)N(C)C,inactive,inactive,inactive,inactive,inactive,inactive,inactive,inactive,inactive
